Bioassay records deposited in PubChem BioAssay by The Scripps Research Institute Molecular Screening Center.
MITF primary: blocks human microphthalmia-associated transcription factor; AlphaScreen MITF homodimerization, bead proximity signal; inhibition, % at 2.6 µM; 0.91% of 650,000 active; AID 1259374; in the data active = inhibition above about 50%;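 also: 0% = vehicle wells with protein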
GPR151 activ: human GPR151 activation; 1% of 650,000 active; activation, % at 11.2 µM; AID 1508602; PathHunter beta-arrestin GPR151 cells, luminescence; in the data active = activation above about 4.9%;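 also: 0% = median of compound wells and 100% = cells with positive control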
Target sequence (Q8TDV0 whole entry, looked up): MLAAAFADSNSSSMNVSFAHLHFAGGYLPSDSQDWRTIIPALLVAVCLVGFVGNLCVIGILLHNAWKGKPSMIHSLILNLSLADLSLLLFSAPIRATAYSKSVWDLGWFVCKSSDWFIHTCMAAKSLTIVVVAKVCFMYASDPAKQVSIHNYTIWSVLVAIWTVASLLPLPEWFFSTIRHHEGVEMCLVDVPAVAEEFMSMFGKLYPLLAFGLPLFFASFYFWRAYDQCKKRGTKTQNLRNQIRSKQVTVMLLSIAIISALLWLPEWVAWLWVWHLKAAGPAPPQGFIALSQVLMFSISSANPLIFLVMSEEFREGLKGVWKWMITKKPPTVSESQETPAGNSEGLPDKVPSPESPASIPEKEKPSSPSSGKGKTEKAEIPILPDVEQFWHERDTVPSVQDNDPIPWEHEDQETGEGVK
FBW7 activator: activators of human E3 ligase FBW7 | Q969H0 | normalized activity (activation), % at 26.1 µM | 0.13% of 650,000 active | AID 1259310 | AlphaScreen FBW7–phospho-cyclin E peptide binding, activator screen; in the data active = normalized activity above about 1.9%;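 also: purified mutant Fbw7 with reduced substrate affinity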
TEAD-YAP block: TEAD-YAP interaction inhibition. HEK-TIYL cells, TEAD-Gal4/YAP UAS-luciferase luminescence. inhibition, % at 9.12 µM. 1.4% of 640,000 active. AID 1259422; in the data active = inhibition above about 32%;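 also: 0% = median of test compound wells and 100% = reference inhibitor wells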
An asterisk follows results filed as active. Compounds with a hit are over-represented: about 3.5% of the library has one in this group of screens.

SMILES	MITF primary	GPR151 activ	FBW7 activator	TEAD-YAP block
CCCCn1c(O)c(C2=c3ccccc3=NC2=O)c2ccccc21	26.4	-2.4	0.2	13.2
COc1ccc(OCC(O)Cn2c(C)nc3ccccc32)cc1 (configuration not stated)	3.3	2.0	-0.4	44.5*
Cc1ccsc1/C=C1\S/C(=N/c2nccs2)NC1=O	-10.2	-4.8	-1.3	37.5*
O=C(NCc1ccccc1)c1ccnc(Nc2ccc(N3CCOCC3)cc2)c1	20.6	0.3	0.2	0.7
COc1ccc(C(=O)C2CCCN(C(=O)c3cc(C)nc4cc(F)ccc34)C2)cc1OC (configuration not stated)	-11.6	0.4	-0.2	-3.2
Cc1nc2ccc([N+](=O)[O-])cc2s1	8.0	-0.1	0.0	11.9
Oc1ccccc1-c1ccc2c(-c3ccc(N4CCNCC4)cc3)[nH]nc2n1	7.9	0.5	0.0	61.4*
Oc1cccc(-c2cnc3ccc(NC4CCOCC4)nn23)c1	9.3	0.1	2.2*	33.1*
CCc1ncn(-c2ccc(Nc3nccc(-c4cccc(N5CCOCC5)c4)n3)cc2)n1	10.0	0.5	0.2	45.7*
CC(C)C(NC(=O)c1ccc(F)cc1)C(=O)O (configuration not stated)	2.6	-1.0	0.1	1.4
CC1CCC(NC(=O)CCC(=O)Nc2nc(-c3cc4ccccc4oc3=O)cs2)CC1 (configuration not stated)	4.9	-1.2	0.1	-13.6
Cc1ccc(-c2cc(C(=O)N3CCOCC3)no2)cc1	2.9	-2.9	0.5	43.4*
CCOc1cc(/C=C2/NC(=O)N(CC(=O)Nc3cccc(C)c3)C2=O)cc(Cl)c1OC	22.6	-0.7	-0.1	3.2
Cc1ccoc1C(=O)N1CCCC(CCC(=O)N2CCN(c3ccccn3)CC2)C1 (configuration not stated)	5.0	-0.1	0.0	0.1
O=C(N/N=C/c1cc(Cl)cc(Br)c1O)c1ccncc1	98.4*	-0.2	0.2	47.1*
c1ccc(Nc2ccnc(Nc3ccc(N4CCOCC4)cc3)n2)cc1	7.2	-0.2	-0.3	0.6
C/C=C(\C)CN1CCN(c2ccc([N+](=O)[O-])cc2)CC1	32.0	0.8	-0.2	-10.1
Cc1ncc([N+](=O)[O-])n1S(=O)(=O)c1ccccc1	10.8	0.3	0.5	10.6
CCN(CC)S(=O)(=O)c1nnc(NC(=O)c2ccccc2Br)s1	4.1	0.8	0.0	-6.6
O=C(COC(=O)c1c2c(nc3ccccc13)CCC2)c1ccc(-c2ccccc2)cc1	7.2	-0.5	-0.1	-5.8
O=C(C1CC(CCc2ccccc2)=NO1)N1CCCC(c2nc3ccccc3o2)C1 (configuration not stated)	22.2	1.3	0.3	6.7
Oc1c(C(c2ccncc2)N2CCCCC2)ccc2cccnc12 (configuration not stated)	72.3*	0.1	-0.2	14.6
Cc1ccc(C(=O)Nc2sc3c(c2C(=O)N2CCC(C(N)=O)CC2)CCC(C(C)(C)C)C3)cc1 (configuration not stated)	-3.7	-0.2	0.0	8.8
Oc1ccc(Br)cc1C1CC(c2cccc(Br)c2)=NC(c2ccc(F)c(Br)c2)N1 (configuration not stated)	0.9	2.4	-0.1	31.9*
Cc1nc2ccccc2c(=O)n1CC(=O)N1CCOCC1	10.4	-1.5	0.7	6.4
SMILES	MITF primary	GPR151 activ	FBW7 activator	TEAD-YAP block
O=C(Nc1ccc2c(c1)OCCO2)C1(c2cccs2)CCOCC1	13.5	0.9	0.0	0.8
CC(=O)NC(c1ccc(Cl)cc1)c1ccc2cccnc2c1O (configuration not stated)	19.0	1.9	-1.7	89.8*
Cc1ccc(C(=O)Nc2cc3cc(Br)ccc3oc2=O)cc1C	-2.0	-1.2	-0.1	-10.1
COc1ccc(Cc2cnc(NC(=O)COc3ccccc3OC)s2)cc1	-1.5	0.9	0.5	47.8*
CC(=O)NC(c1ccc2cccnc2c1O)c1cccc2ccccc12 (configuration not stated)	46.2	-0.1	-1.7	82.4*
COc1ccc(-c2ccc(N)cc2)cc1	2.9	-0.7	-0.2	-49.4
c1cncc(CCNc2ccnc3c(-c4ccc5ccccc5c4)cnn23)c1	-7.8	-0.2	0.0	58.7*
COc1cccc(OC)c1C(=O)Nc1ccc([N+](=O)[O-])cn1	9.7	0.2	0.0	5.1
Cc1csc(SCc2cc([N+](=O)[O-])cc3c2OCOC3)n1	0.9	0.1	-0.1	-5.5
CCCNc1nc(N2CCN(c3ccccn3)CC2)nc2c1ncn2CCN1CCCC1=O	1.7	0.3	0.2	5.9
Nc1c(C(=O)N2CC(=O)Nc3ccccc32)sc2nc3cc4c(cc3cc12)OCO4	11.6	0.4	-0.1	1.8
OCCC1CN(Cc2cnc(N3CCCC3)s2)CCN1Cc1ccsc1 (configuration not stated)	0.8	-1.1	-0.1	-6.2
Cc1cncc2cccc(NC3CCCN(C(=O)C(O)c4ccc(F)cc4)C3)c12 (configuration not stated)	12.8	0.3	-0.3	45.1*
COc1ccc(OC)c(S(=O)(=O)c2cc(OC)ccc2OC)c1	4.8	0.1	0.2	-1.1
COc1ccccc1/C=C1\N=C(c2cccc(Br)c2)OC1=O	-7.2	-0.6	-0.1	14.1
CCOC(=O)C1CCN(c2c(Nc3cccc(SC)c3)c(=O)c2=O)CC1	0.6	-0.2	0.0	55.4*
COc1ccc2c(c1)OC(C)CN(C(=O)CCc1ccccn1)C2 (configuration not stated)	-8.9	-0.7	-0.2	-0.2
COc1cccc2sc(=NC(=O)c3nc4ccccc4s3)n(C)c12	-5.3	-0.2	-0.1	70.9*
CCOc1ccc2[nH]c(=O)c(CN(CCO)C(=O)c3ccc(OC)cc3)cc2c1	4.5	-0.9	-0.1	-2.7
Cc1cc(C)cc(NC(=O)CSc2nc(=O)n(CCN(C)C)c3c2CCCC3)c1	17.8	-1.3	-0.1	5.2
Cc1ccc2nc(-c3ccc(NC(=O)c4ccccc4C(=O)O)cc3)sc2c1	13.8	-6.4	0.1	83.2*
COc1cc(Cl)c(C)cc1NC(=O)COC(=O)c1cc(O)[nH]c(=O)c1	62.8*	-1.0	-0.6	18.2
Cc1nc2ccc(C(=O)N/N=C/c3cc([N+](=O)[O-])ccc3O)cc2[nH]1	92.2*	0.7	1.9*	-19.5
CCCN1C(=O)/C(=C/c2cccnc2)SC1=S	-0.8	-0.9	-0.1	-1.5
COc1ccc(CN2CCN(C3CCCC3)CC2)cc1OC	47.3	-0.6	0.1	8.6
COc1ccc(CCNC(=O)c2ccc3nc(Nc4ccc(-n5ccnc5)cc4)sc3c2)cc1	11.3	1.7	0.2	62.2*
Fc1ccccc1-c1cc(NCCCN2CCOCC2)nc(-c2ccccn2)n1	16.8	1.1	-0.7	36.5*
